Among the test systems are SR leukemia; RPMI-8226 leukemia; OVCAR-8 ovarian; OVCAR-5 ovarian; OVCAR-4 ovarian; SK-OV-3 ovarian; OVCAR-3 ovarian; HS 578T breast; NCI/ADR-RES ovarian; IGROV1 ovarian.
Common to all, as to experiment: NCI-60 one-dose screen, 48 h (100 = growth as untreated, 0 = no growth, -100 = all killed)
Holding throughout (details): 10 µM unless noted

The panel holds about 83,000 compounds, 20% with a hit somewhere; the sample as a whole holds those more often.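 Cells were grown in 96-well plates and exposed to the test compound at a single concentration for 48 hours; results are reported as percent growth, with values below 10 considered active.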 A number with no mark means an inactive call. Activity calls are given as the source filed them.

On to `O=C(CN1CCOCC1)Nc1ccc2ncnc(Nc3ccc(Oc4cccc(C(F)(F)F)c4)c(Cl)c3)c2c1`, for which the growth was 61.5% with SR leukemia; 51.5% with RPMI-8226 leukemia; 49.8% in the experiment on OVCAR-8 ovarian; 64.3% in the experiment with OVCAR-5 ovarian; 55% with OVCAR-4 ovarian; 16% in the experiment with SK-OV-3 ovarian. Also, the growth was 33.8% in the experiment with OVCAR-3 ovarian, 70.8% with HS 578T breast and 42.3% in the experiment on NCI/ADR-RES ovarian.
Consider `COC(=O)CCCCCCCCC1(C)C=CC(C(C)O)=CC1` (stereo not given), for which the growth is 89.8% with SR leukemia; 103% in the experiment with RPMI-8226 leukemia; 105% with OVCAR-8 ovarian; 120% in the experiment on OVCAR-5 ovarian; 110% in the experiment with OVCAR-4 ovarian; 99.7% in the experiment on IGROV1 ovarian. Further, the growth is 111% with OVCAR-3 ovarian, 117% with HS 578T breast and 102% in the experiment on NCI/ADR-RES ovarian.
On to `N#Cc1ccc(-c2ccc3c(c2)NC(=O)/C3=C\c2ccc[nH]2)cc1`, for which the growth is 22.2% with SR leukemia; 101% with RPMI-8226 leukemia; 101% in the experiment with OVCAR-8 ovarian; 43.2% with OVCAR-5 ovarian; 43.3% in the experiment with OVCAR-4 ovarian; 62.6% with SK-OV-3 ovarian. Moreover, the growth in the experiment on OVCAR-3 ovarian was 88.8%; in the experiment on HS 578T breast, 103%; with NCI/ADR-RES ovarian it was 100%.
On to `COc1cc(C2NC(c3cc(OC)c(OC)c(OC)c3)C(C#N)(C#N)C2(C#N)C#N)cc(OC)c1OC` (stereo not given), for which the growth with SR leukemia is 118%; in the experiment with RPMI-8226 leukemia, 102%; with OVCAR-8 ovarian, 106%; with OVCAR-5 ovarian, 96.4%; with OVCAR-4 ovarian, 100%; in the experiment with SK-OV-3 ovarian it was 102%. For the same molecule, the values for the growth with OVCAR-3 ovarian, in the experiment on HS 578T breast and with NCI/ADR-RES ovarian were 110%, 89.2% and 97.8%, respectively.
Take `CC(=O)CCSc1ccc(OC(C)=O)cc1`: the growth in the experiment with SR leukemia is 90.1%; in the experiment with RPMI-8226 leukemia it was 92.8%; in the experiment on OVCAR-8 ovarian it was 96.6%; in the experiment on OVCAR-5 ovarian it was 111%; in the experiment on OVCAR-4 ovarian, 107%; in the experiment with SK-OV-3 ovarian it was 101%. Moreover, the growth in the experiment on OVCAR-3 ovarian is 104%; in the experiment on HS 578T breast it was 106%; in the experiment on NCI/ADR-RES ovarian, 106%.
Take `CCC(C)N(CCNc1cc(OC)cc2cccnc12)CCC(C)C` (stereo not given): the growth in the experiment with SR leukemia was 51.8%; with RPMI-8226 leukemia, 94.1%; in the experiment with OVCAR-8 ovarian, 86.6%; with OVCAR-5 ovarian, 102%; in the experiment with OVCAR-4 ovarian, 26%; with SK-OV-3 ovarian it was 68.3%. Further, the growth in the experiment on OVCAR-3 ovarian was 64%; with HS 578T breast, 82.9%; with NCI/ADR-RES ovarian, 85.5%.
With `CCOC(=O)c1c(SC)nn(-c2cc(=O)[nH]c3ccc(Br)cc23)c1N`, the growth was 91% with SR leukemia; 101% with RPMI-8226 leukemia; 95.6% with OVCAR-8 ovarian; 112% in the experiment on OVCAR-5 ovarian; 86.2% with OVCAR-4 ovarian; 102% in the experiment on IGROV1 ovarian. For the same molecule, the growth is 105% in the experiment with OVCAR-3 ovarian, 91.8% in the experiment on HS 578T breast and 100% in the experiment with NCI/ADR-RES ovarian.
Turning to `OC1(c2ccc(Cl)c(C(F)(F)F)c2)CCN(CCCC(c2ccc(F)cc2)c2ccc(F)cc2)CC1`, the growth with SR leukemia is -44.2% (active); in the experiment on RPMI-8226 leukemia, -22% (active); in the experiment with OVCAR-8 ovarian, -71.7% (active); in the experiment on OVCAR-5 ovarian, -46.9% (active); in the experiment on OVCAR-4 ovarian, -10.8% (active); in the experiment with IGROV1 ovarian, -57.2% (active). The growth with OVCAR-3 ovarian was -99.9% (active); in the experiment with HS 578T breast, -47% (active); in the experiment with NCI/ADR-RES ovarian it was -59.8% (active).
Turning to `Cc1ccccc1CNc1ccc(N2CCOCC2)cc1`, the growth with SR leukemia was 86.3%; in the experiment on RPMI-8226 leukemia, 110%; with OVCAR-8 ovarian, 96.3%; with OVCAR-5 ovarian it was 103%; with OVCAR-4 ovarian, 87.7%; with IGROV1 ovarian, 108%. In addition, the growth in the experiment with OVCAR-3 ovarian is 101%; in the experiment with HS 578T breast, 108%; with NCI/ADR-RES ovarian, 99.2%.
Consider `CCC(C)C(N)C(=O)NNc1n[nH]c(=S)n1N` (stereo not given), for which the growth in the experiment on SR leukemia is 99.7%; with RPMI-8226 leukemia it was 99.9%; in the experiment with OVCAR-8 ovarian, 97.8%; in the experiment on OVCAR-5 ovarian, 99.2%; in the experiment with OVCAR-4 ovarian, 102%; with IGROV1 ovarian, 105%. Besides, the growth in the experiment with OVCAR-3 ovarian was 107%; in the experiment with HS 578T breast it was 91.6%; in the experiment with NCI/ADR-RES ovarian, 102%.
Take `COc1ccccc1OCC(=O)N1CCCCCC1`: the growth with SR leukemia is 95.1%; in the experiment on RPMI-8226 leukemia, 101%; with OVCAR-8 ovarian, 97.2%; in the experiment with OVCAR-5 ovarian, 94.8%; with SK-OV-3 ovarian, 109%; with IGROV1 ovarian it was 104%. In addition, the growth is 116% with OVCAR-3 ovarian, 107% in the experiment on HS 578T breast and 103% in the experiment on NCI/ADR-RES ovarian.
Turning to `CC1(C)CN(Cc2ccccc2)CCN1Cc1ccccc1`, the growth in the experiment on SR leukemia is 95.8%; with RPMI-8226 leukemia it was 98%; in the experiment on OVCAR-8 ovarian, 104%; with OVCAR-4 ovarian, 113%; with SK-OV-3 ovarian, 122%; in the experiment with IGROV1 ovarian, 101%. The growth is 106% with OVCAR-3 ovarian, 99.1% in the experiment on HS 578T breast and 105% in the experiment on NCI/ADR-RES ovarian.
Take `COc1ccc(-c2nc(SC)nc(N3CCOCC3)c2C#N)cc1`: the growth in the experiment with SR leukemia was 78.9%; with RPMI-8226 leukemia it was 91.2%; in the experiment with OVCAR-8 ovarian, 98.1%; in the experiment on OVCAR-4 ovarian it was 100%; in the experiment with SK-OV-3 ovarian, 89.4%; in the experiment on IGROV1 ovarian, 85%. For the same molecule, the growth in the experiment on OVCAR-3 ovarian is 98.5%; with HS 578T breast, 98.4%; with NCI/ADR-RES ovarian, 94%.
With `COc1ccc(C(=O)c2cc3c(N)c(C(=O)Nc4cccc(Cl)c4)sc3nc2C)cc1`, the growth was -18.2% (active) in the experiment on SR leukemia; 9.77% (active) in the experiment on RPMI-8226 leukemia; 27.1% with OVCAR-8 ovarian; 49.3% in the experiment with OVCAR-5 ovarian; 49.5% with OVCAR-4 ovarian; 47.9% in the experiment on IGROV1 ovarian. Also, the growth in the experiment with OVCAR-3 ovarian was 0.514% (active); in the experiment on HS 578T breast it was 18.5%; in the experiment with NCI/ADR-RES ovarian, 8.84% (active).
As to `COc1ccc2c(/C=C3/C(=O)NC(=S)NC3C)cc(=O)oc2c1` (stereo not given), the growth in the experiment with SR leukemia was 96.6%; in the experiment with RPMI-8226 leukemia, 117%; in the experiment with OVCAR-8 ovarian, 91.6%; with OVCAR-5 ovarian it was 94.1%; in the experiment with OVCAR-4 ovarian, 100%; with IGROV1 ovarian, 96.2%. In addition, the results for the growth with OVCAR-3 ovarian, in the experiment with HS 578T breast and in the experiment on NCI/ADR-RES ovarian were 101%, 100% and 99%, respectively.

The record behind these values is PubChem BioAssay (NCI).
